46 compounds from the antibiotic and cytotoxicity screens of Wong et al. (2023) can be followed below.

Out of some 39,000 compounds screened, about 3,300 (8.5%) were called active. Shown is part of a subset that was picked to be rich in actives.

In this assay the test system is HepG2. Put plainly: cytotoxicity call (relative viability < 0.9). Conditions: 10 µM.
As for `C[C@H](CO)N1C[C@H](C)[C@H](CN(C)Cc2ccc3c(c2)OCO3)Oc2ccc(NC(=O)Nc3cccc4ccccc34)cc2C1=O`, the cytotoxicity call was “inactive”.
In the case of `Cc1ccc(S(=O)(=O)N(C)C[C@H]2Oc3ccc(NS(=O)(=O)c4cn(C)cn4)cc3CC(=O)N([C@H](C)CO)C[C@@H]2C)cc1`, the cytotoxicity call was “inactive”.
As for `C[C@@H]1CN([C@@H](C)CO)C(=O)c2cc(NS(=O)(=O)c3cn(C)cn3)ccc2O[C@@H](C)CCCCO[C@H]1CN(C)C(=O)CCCN(C)C`, the entry is “inactive”; as for `C[C@@H]1CN([C@H](C)CO)C(=O)c2cc(NC(=O)Cn3cnnn3)ccc2O[C@H]1CN(C)C(=O)Nc1cccc2ccccc12`, “active”.
As for `COc1ccc(S(=O)(=O)Nc2ccc3c(c2)CC(=O)N([C@H](C)CO)C[C@H](C)[C@H](CN(C)Cc2ccc(Oc4ccccc4)cc2)O3)cc1`, the entry is “active”.
Take `Cc1ccc(S(=O)(=O)Nc2ccc3c(c2)C(=O)N(C)[C@H]2CC[C@@H](CC(=O)NCCc4ccncc4)O[C@@H]2CO3)cc1`: the cytotoxicity call is “inactive”.
Consider `CO[C@H]1CN(C)C(=O)c2cc(NS(=O)(=O)c3cn(C)cn3)ccc2OC[C@@H](C)N(CC2CC2)C[C@@H]1C`, for which the cytotoxicity call is “inactive”.
As for `C[C@H]1CN([C@@H](C)CO)S(=O)(=O)c2ccc(-c3cccc(C#N)c3)cc2O[C@@H]1CN(C)C(=O)c1ccncc1`, the entry is “inactive”.
Take `C[C@H]1CCCCO[C@H](CN(C)Cc2ccc(Cl)c(Cl)c2)[C@@H](C)CN([C@@H](C)CO)C(=O)c2cc(NC(=O)Nc3cccc4ccccc34)ccc2O1`: the cytotoxicity call was “inactive”.
To `C[C@H]1CN([C@@H](C)CO)C(=O)c2cc(NC(=O)c3ccncc3)ccc2O[C@H]1CN(C)S(=O)(=O)c1cccs1` belongs “inactive”.
Regarding `COc1ccc(CN(C)C[C@H]2OCCCC[C@@H](C)Oc3ccc(NS(=O)(=O)c4ccc(Cl)cc4)cc3C(=O)N([C@@H](C)CO)C[C@@H]2C)cc1`, the cytotoxicity call was “inactive”.
As for `C[C@H]1O[C@@H](O[C@H]2CC[C@@]3(C)[C@@H](CC[C@@]4(C)[C@@H]3CC=C3[C@H]5C[C@](C)(C(=O)O)CC[C@]5(C(=O)O[C@H]5O[C@@H](CO)[C@@H](O)[C@@H](O)[C@@H]5O)CC[C@@]34C)[C@@]2(C)CO)[C@@H](O)[C@@H](O[C@H]2O[C@@H](CO)[C@@H](O)[C@@H](O)[C@@H]2O)[C@@H]1O`, the entry is “inactive”; as for `C/C=C/c1cccc(-c2nc(C(=O)NCc3ccc(OC)cc3)cc3c2[C@@H](CCO)N([S@](=O)C(C)(C)C)C3)c1`, “inactive”.
For the compound `CC(=O)N1CCC2(CC1)NC(=O)NC2=O`, the cytotoxicity call is “inactive”.
To `Cc1noc(C)c1S(=O)(=O)Nc1ccc2c(c1)C(=O)N([C@@H](C)CO)C[C@@H](C)[C@H](CN(C)C(=O)Nc1ccc(C(F)(F)F)cc1)OCCCC[C@@H](C)O2` belongs “inactive”; to `COc1ccc(S(=O)(=O)Nc2ccc3c(c2)C(=O)N([C@H](C)CO)C[C@H](C)[C@@H](CN(C)S(=O)(=O)c2ccc(Cl)cc2)OCCCC[C@@H](C)O3)cc1`, “active”.
With `C[C@H](N)CCC(=O)NCS(=O)(=O)O`, the cytotoxicity call is “inactive”.
As for `C[C@H]1CN([C@@H](C)CO)C(=O)c2cccc(NS(=O)(=O)c3ccccc3)c2O[C@H]1CN(C)S(=O)(=O)c1cn(C)cn1`, the entry is “inactive”; as for `O=C(OOC(=O)c1ccccc1)c1ccccc1`, “active”.
For the compound `C[n+]1ccc(/C2=C3\C=CC(=N3)/C(c3cc[n+](C)cc3)=c3/cc/c4[n]3[Fe][n]3c2ccc3/C(c2cc[n+](C)cc2)=C2/C=CC(=N2)\C=4c2cc[n+](C)cc2)cc1`, the cytotoxicity call is “active”.
To `C[C@@H]1CCCCO[C@H](CN(C)C(=O)Nc2ccc3c(c2)OCO3)[C@H](C)CN([C@H](C)CO)C(=O)c2cc(NC(=O)NC3CCCCC3)ccc2O1` belongs “active”; to `C[C@@H]1CCCCO[C@H](CN(C)CC2CC2)[C@@H](C)CN([C@H](C)CO)C(=O)c2cc(NC(=O)Nc3ccccc3)ccc2O1`, “inactive”.
For the compound `Nc1ncn(C(=O)c2ccccc2)n1`, the cytotoxicity call was “inactive”.
As for `COCCOC(=O)N1C(=O)[C@@]2(c3cc(C#CC4=CCCCC4)ccc31)[C@H](C(=O)N1CCCCCCC1)[C@H]1C(=O)O[C@H](c3ccccc3)[C@H](c3ccccc3)N1[C@@H]2c1ccc(OCCO)cc1`, the entry is “inactive”; as for `C[C@H]1CCCCO[C@@H](CN(C)C(=O)Nc2ccc(C(F)(F)F)cc2)[C@@H](C)CN([C@@H](C)CO)C(=O)c2cc(N(C)C)ccc2O1`, “inactive”; as for `C[C@@H]1CN([C@H](C)CO)C(=O)Cc2cc(NC(=O)Nc3cccc4ccccc34)ccc2O[C@H]1CN(C)CC1CCCCC1`, “inactive”.
As for `O=C1CCCSc2ccccc21`, the entry is “inactive”; as for `C[C@@H]1CN([C@@H](C)CO)S(=O)(=O)c2ccc(C3=CCCC3)cc2O[C@H]1CN(C)S(=O)(=O)c1ccc(F)cc1`, “inactive”.
To `C[C@@H]1CN([C@@H](C)CO)C(=O)CCCn2nncc2CO[C@H]1CN(C)C(=O)Nc1ccc2c(c1)OCCO2` belongs “inactive”.
With `C[C@@H]1CCCCO[C@@H](CN(C)S(=O)(=O)c2ccc(F)cc2)[C@H](C)CN([C@H](C)CO)C(=O)c2cc(NC(=O)NC3CCCCC3)ccc2O1`, the cytotoxicity call was “active”.
For `COc1ccc(-c2cnc3c(c2)C(=O)N([C@@H](C)CO)C[C@@H](C)[C@@H](CN(C)C(=O)Cc2ccccn2)O3)cc1`, the cytotoxicity call was “inactive”.
Consider `Cc1ccc(S(=O)(=O)Nc2ccc3c(c2)C(=O)N([C@H](C)CO)C[C@@H](C)[C@H](CN(C)C(=O)Nc2ccc(C(F)(F)F)cc2)OCCCC[C@H](C)O3)cc1`, for which the cytotoxicity call was “inactive”.
As for `COc1cccc(C(=O)Nc2ccc3c(c2)C(=O)N(C)[C@H]2CC[C@H](CC(=O)NCC(F)(F)F)O[C@@H]2CO3)c1`, the entry is “inactive”; as for `COc1cccc(CNC(=O)c2cc3c(c(-c4cccc(-c5ccncc5)c4)n2)[C@@H](CCO)N([S@@](=O)C(C)(C)C)C3)c1`, “inactive”; as for `CSc1cc(-c2ccc(Cl)cc2)nc(-c2cccs2)c1`, “inactive”.
To `CC1(C)CC[C@]2(C(=O)O[C@@H]3O[C@H](CO[C@@H]4O[C@H](CO)[C@@H](O)[C@H](O)[C@H]4O)[C@@H](O)[C@H](O)[C@H]3O)CC[C@]3(C)C(=CC[C@H]4[C@@]5(C)CC[C@H](O[C@@H]6OC[C@H](O)[C@H](O)[C@H]6O)C(C)(C)[C@@H]5CC[C@]43C)[C@@H]2C1` belongs “inactive”.
As to `CCS(=O)(=O)N1CC[C@]2(CC1)CN([C@@H](CO)c1c2c2ccc(cc2n1C)OC)S(=O)(=O)c1ccccc1`, the cytotoxicity call was “inactive”.
For `COc1cccc(S(=O)(=O)N(C)C[C@H]2Oc3ncc(C#CCC(C)C)cc3C(=O)N([C@@H](C)CO)C[C@H]2C)c1`, the cytotoxicity call was “inactive”.
To `O=C(O)CCC(=O)NCc1cccnc1` belongs “inactive”; to `C[C@@H]1CCCCO[C@@H](CN(C)C(=O)c2ccccc2)[C@H](C)CN([C@@H](C)CO)C(=O)c2cc(NC(=O)Nc3ccccc3)ccc2O1`, “inactive”; to `O=C(C[C@H]1CC[C@@H]2[C@H](COC[C@H](O)CN2C(=O)Nc2ccc(F)cc2)O1)NCCCN1CCOCC1`, “inactive”.
To `Cc1cc(O)c2c(c1)C(=O)c1cccc(O)c1C2=O` belongs “inactive”; to `CCC(=O)N1C[C@]2(CN(C2)C(=O)CN2CCOCC2)c2c([nH]c3cc(ccc23)OC)[C@H]1CO`, “inactive”; to `C[C@H](CO)N1C[C@H](C)[C@H](CN(C)S(=O)(=O)c2ccc(F)cc2)OCCCC[C@H](C)Oc2ccc(NC(=O)CCC(F)(F)F)cc2C1=O`, “inactive”.
For `CCOc1ccc(Nc2c3ccccc3nc3ccccc23)cc1`, the cytotoxicity call was “active”.
To `Cc1noc(C)c1NC(=O)Nc1ccc2c(c1)C(=O)N([C@@H](C)CO)C[C@@H](C)[C@@H](CN(C)Cc1ccc(Cl)c(Cl)c1)OCCCC[C@@H](C)O2` belongs “active”.
